Screening results deposited in PubChem BioAssay by National Center for Advancing Translational Sciences (NCATS).
Sampled rows, rich in hits. Any-hit rate of the full collection: about 10%.
NPR1 antag – antagonists of human natriuretic peptide receptor Npr1; P16066; HEK293 hNpr1 GloSensor cGMP, ANP-stimulated luminescence; Potency, µM (titrated, usually from 46.3 µM), actives largely listed as inhibitors; actives 1.6% (n = 76,000); AID 1347048; calls by dose curve; further: nearly all actives have a fitted effect of over 60% in size
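Compound pre-incubated 30 min at room temperature on GloSensor-loaded HEK293 cells stably carrying hNpr1 and the pGS-40F cGMP biosensor. Stimulation uses hNppA at 0.1 nM final; luminescence is taken at baseline and 20 min post-agonist.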
3T3 cytotox – cytotoxic compounds in NIH 3T3 cells; Potency, µM (series often up to 96.7 µM), usual class: inhibitors; NIH 3T3 viability, CellTiter-Glo ATP luminescence, 48-72 h; actives 4.3% (n = 94,000); further: nearly all actives have a fitted effect of over 55% in size
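Cytotoxicity was measured by CellTiter-Glo ATP luminescence after 48 or 72 h compound exposure at 37 °C. Mouse NIH 3T3 fibroblasts were seeded at 400 cells/well and dosed by 23 nL pin transfer.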
GPT2 inhibitor – blocks human glutamate pyruvate transaminase 2; Recombinant GPT2, coupled pyruvate oxidase/HRP Amplex Red fluorescence; Q8TD30; actives 0.25% (n = 100,000); Potency, µM (highest dose often 57.7 µM), actives largely listed as inhibitors; AID 1671188; further: nearly all actives have a fitted effect of over 60% in size
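Fluorescence read-out: pyruvate from GPT2 turnover coupled to pyruvate oxidase, HRP and Amplex Red (0.2mM ThPP, 0.2U/mL PO and HRP, 50uM Amplex final). Substrates 250uM a-KG, 2mM L-alanine; enzyme 10ng/uL; 30 min RT.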
HEK cytotox – kills HEK 293 cells | HEK 293 viability, ATP luminescence (CellTiter-Glo), 48-72 h | Potency, µM (series often up to 115 µM), hits mostly inhibitors | actives 6.6% (n = 94,000) | AID 1345083; further: nearly all actives have a fitted effect of over 60% in size
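Cells seeded first (HEK 293, 250 cells/well), then compound added by pintool. Incubation ran 48 or 72 hr at 37 degree Celsius. CellTiter-Glo was added and luminescence imaged after 10 min at room temperature.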
Luciferase inh – blocks purified firefly luciferase enzyme activity | AID 1347043 | P08659 | purified P. pyralis luciferase, luminescence, biochemical | Potency, µM (highest dose often 115 µM), most hits filed as inhibitors | actives 2.5% (n = 76,000); further: nearly all actives have a fitted effect of over 65% in size
Target sequence (P08659 whole entry, looked up): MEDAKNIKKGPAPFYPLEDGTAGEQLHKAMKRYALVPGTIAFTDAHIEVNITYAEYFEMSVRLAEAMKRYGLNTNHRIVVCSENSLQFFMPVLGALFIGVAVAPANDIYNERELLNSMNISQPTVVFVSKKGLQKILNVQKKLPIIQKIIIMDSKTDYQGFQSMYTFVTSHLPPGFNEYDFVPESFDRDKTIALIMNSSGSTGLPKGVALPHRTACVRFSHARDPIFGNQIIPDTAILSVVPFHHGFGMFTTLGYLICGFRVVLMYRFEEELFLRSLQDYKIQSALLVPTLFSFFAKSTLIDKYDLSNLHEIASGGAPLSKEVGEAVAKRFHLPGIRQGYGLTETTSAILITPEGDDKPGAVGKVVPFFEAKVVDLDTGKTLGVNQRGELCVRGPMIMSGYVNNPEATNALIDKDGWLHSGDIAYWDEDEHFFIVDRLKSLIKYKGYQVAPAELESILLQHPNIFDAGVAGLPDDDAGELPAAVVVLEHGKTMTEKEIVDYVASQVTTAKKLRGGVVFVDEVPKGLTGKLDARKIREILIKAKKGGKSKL
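Inhibitors were tested against purified firefly luciferase in a biochemical, low-substrate format (both substrates at 10uM) and luminescence measured with a CCD imager.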
Each line names hits and unclear results; the compound was inactive in the other large screens; ! = not active in a repeat. Unless noted, the call rests on the fitted dose curve; in most records, active means well fitted curve in the direction sought with a large enough effect; inconclusive means small, poorly fitted or top-dose-only effect, or another doubt; inactive means no such curve, though single readings can be large; an effect the other way counts as inactive or inconclusive.

CC(C)N1C(=O)C2(CCCC2)C1C(=O)NCCCN1CCc2ccccc2C1 (stereo unspecified)	none
CCN1c2cc(C(=O)Nc3cc(F)cc(F)c3)ccc2C(=O)N2CCCCCC21 (stereo unspecified)	3T3 cytotox inconclusive, HEK cytotox inconclusive
COc1ccc(Cl)cc1-c1ccc2c(c1)C(=O)N1CC[C@H](NC(=O)NC(C)C)[C@H]1C(=O)N2	HEK cytotox inconclusive
O=C1CCN(C(=O)C2CCCC2)CCCC(c2nc(-c3ccccc3)no2)CCN1 (stereo unspecified)	HEK cytotox inconclusive
CCC(NC(=O)c1cc(Cn2ccc3ccccc32)[nH]n1)c1ncccc1C (stereo unspecified)	3T3 cytotox inconclusive, HEK cytotox inconclusive
O=C(c1ccc(Cl)nc1)N1CCC2(CC1)CC(c1cccc(C(F)(F)F)c1)=NO2	3T3 cytotox inconclusive, HEK cytotox 35.5µM! (no result: NPR1 antag, GPT2 inhibitor, Luciferase inh)
Clc1ccccc1Cc1nc(-c2ccc(OC3CCNC3)cc2)no1 (stereo unspecified)	3T3 cytotox 13µM, HEK cytotox 18µM, Luciferase inh inconclusive
CN1c2cc(C(=O)Nc3ccc4c(c3)CCC4)ccc2C(=O)N2CCCCC21 (stereo unspecified)	3T3 cytotox inconclusive, HEK cytotox inconclusive, Luciferase inh 28µM
COc1ccc(-c2cc(C[C@H]3CNCC[C@H]3CC(=O)N(C)Cc3ccccc3)no2)cc1	3T3 cytotox 35µM, HEK cytotox 32µM
O=C(Nc1ccc(F)cc1)c1ccc2oc(-c3cccnc3Cl)nc2c1	3T3 cytotox inconclusive, HEK cytotox inconclusive (no result: NPR1 antag, Luciferase inh)
COc1ccc(-c2ccc3c(c2)C(=O)N2CC[C@H](NS(=O)(=O)c4cccs4)[C@H]2C(=O)N3)cc1	NPR1 antag inconclusive, 3T3 cytotox inconclusive, HEK cytotox 22µM, Luciferase inh inconclusive
O=C(C1CCCC1)N1CCN(c2ccc3nnc(C4CC4)n3n2)CC1	none (no result: NPR1 antag, GPT2 inhibitor, Luciferase inh)
CC(=O)NCCC1CCN(C(=O)Nc2ccc(C)c(F)c2)CC1	Luciferase inh 5.01µM
COc1ncc(-c2nccc3c(=O)cc(N4CCN(C)CC4)oc23)cn1	3T3 cytotox 89µM
Cc1nc(-c2ccccc2)n(CC(=O)Nc2cccc(C#N)c2)c(=O)c1CCO	3T3 cytotox inconclusive, HEK cytotox 39.8µM
COc1ccccc1-c1cc(C(=O)NC2CCOCC2)c2cnn(C)c2n1	none (no result: NPR1 antag, GPT2 inhibitor, Luciferase inh)
CC(C)(Oc1nn(Cc2cccc(Cl)c2)c2ccccc12)C(=O)NCc1cnccn1	3T3 cytotox inconclusive, HEK cytotox 89µM
COc1cccc(OCc2nc3c(n2Cc2ccccc2)C(=O)N(CCOc2ccccc2)CCN3)c1	NPR1 antag inconclusive, 3T3 cytotox 20µM, GPT2 inhibitor inconclusive, HEK cytotox 32µM
COC(=O)CNC(=O)C1CCCN(Cc2cccc(-c3ccccc3OC)c2)C1 (stereo unspecified)	3T3 cytotox inconclusive (no result: NPR1 antag, Luciferase inh)
O=C(NCCc1ccccc1F)C1CCc2nnc(CN[S+](=O)([O-])c3ccccc3Cl)n21 (stereo unspecified)	none (no result: NPR1 antag, Luciferase inh)
COc1ccccc1-c1cccc(CN2CCCC(C(=O)N3CCOCC3)C2)c1 (stereo unspecified)	3T3 cytotox inconclusive, HEK cytotox inconclusive (no result: NPR1 antag, Luciferase inh)
CCOC(=O)c1ccc(NC(=O)c2ccc3c(c2)N(CC)C2CCCN2C3=O)cc1 (stereo unspecified)	HEK cytotox inconclusive
O=C(C1CCCN([S+](=O)([O-])c2cccc(C(F)(F)F)c2)C1)N1CCC(N2CCOCC2=O)CC1 (stereo unspecified)	3T3 cytotox inconclusive, HEK cytotox inconclusive (no result: NPR1 antag, Luciferase inh)
COc1ccc(-n2nc(C3CCN(Cc4ccc(C#N)cc4)CC3)[nH]c2=O)cc1	HEK cytotox 22µM
CC1=C[C@@H](CN2CCN(CCO)CC2)[C@H](C(C)C)C[C@H]1Cc1nnc(-c2ccncc2)o1	3T3 cytotox inconclusive, GPT2 inhibitor inconclusive, HEK cytotox 45µM
O=C1NCc2ccccc2CC12CCN(Cc1ccc(-c3ccccc3)cc1)CC2	3T3 cytotox 25.1µM, HEK cytotox 31.6µM (no result: NPR1 antag, Luciferase inh)
Cc1noc2c(-c3cccc(O)c3)cc(-c3cccs3)nc12	3T3 cytotox 40µM, HEK cytotox 71µM
Cc1ccc(NC(=O)Cn2c(N3CCC(C)CC3)nc(C)cc2=O)cc1	NPR1 antag inconclusive, 3T3 cytotox inconclusive, HEK cytotox inconclusive
CCN(CC)C(=O)CCc1c(C)nn(-c2cccc(C)c2)c1Oc1ccc(F)cc1F	3T3 cytotox 35µM, HEK cytotox 25µM
Cc1c(CN2CCCC(c3ccc(C(=O)O)cc3)C2)cnn1C (stereo unspecified)	GPT2 inhibitor inconclusive
Cc1cccc(OCC(=O)N2CCC(c3n[nH]c(=O)n3-c3ccccc3)CC2)c1	3T3 cytotox 7.1µM
Cc1nn(-c2ccccc2)c2c1C(C(C)C)N(C1CCCN([S+](=O)([O-])c3cccc(C(F)(F)F)c3)C1)C2=O (stereo unspecified)	none (no result: NPR1 antag, GPT2 inhibitor, Luciferase inh)
CCOC(=O)[C@@H]1CN(C(=O)OCC)[C@H]2c3ccccc3O[C@@H]12	3T3 cytotox inconclusive (no result: NPR1 antag, GPT2 inhibitor, Luciferase inh)
Cc1ccc(-c2cn3cc(C(=O)NCc4ccccn4)nc3s2)cc1	3T3 cytotox inconclusive, HEK cytotox 79µM (no result: NPR1 antag, Luciferase inh)
CC(C)c1nc2c(c(-c3ccc(Cl)cc3)n1)CN(C(=O)c1ccc(Cl)nc1)CC2	3T3 cytotox inconclusive, HEK cytotox inconclusive (no result: NPR1 antag, Luciferase inh)
O=C(Nc1cc(-c2ccccn2)nn1-c1ccccc1)c1ccc(Cl)cc1	none (no result: NPR1 antag, Luciferase inh)
COc1ccccc1-c1cccc(C(=O)N2CCN(C(=O)c3ccc(Cl)cc3)CC2)c1	3T3 cytotox 31.6µM, HEK cytotox inconclusive (no result: NPR1 antag, Luciferase inh)
O=C1Nc2ccccc2CC12CCN2Cc1ccc(F)cc1 (stereo unspecified)	HEK cytotox inconclusive
COc1ccc(CN2CC3(CCN(C(=O)c4ccc(F)c(Cl)c4)CC3)C2=O)cc1	3T3 cytotox inconclusive, HEK cytotox inconclusive
Cc1cc(C)cc(-c2ccc(CN3CCCC3C(=O)NC(C)C)cc2)c1 (stereo unspecified)	3T3 cytotox inconclusive, HEK cytotox 50.1µM (no result: NPR1 antag, Luciferase inh)
CCc1ccc(NC(=O)Cn2c(-c3ccc(Cl)cc3)nc(C)c(CCO)c2=O)cc1	3T3 cytotox 44.7µM, HEK cytotox 39.8µM
COc1ccc(Cl)cc1-c1ccc2c(c1)C(=O)N1CC[C@H](NC(=O)c3cccs3)[C@H]1C(=O)N2	NPR1 antag inconclusive, 3T3 cytotox inconclusive, HEK cytotox 35µM
Cc1noc(C)c1-c1cc2cc(CN3CCN(C)CC3)oc2c(NC2CCN(C)CC2)n1	3T3 cytotox 89µM, HEK cytotox inconclusive
O=C1N(CCc2ccccc2)c2ccccc2C12CCN(CC1CC1)C2 (stereo unspecified)	3T3 cytotox inconclusive, HEK cytotox 40µM!
Cc1ccc(C(=O)N2Cc3c(C(=O)NC4CC4)nn(C)c3C2)cc1F	none (no result: NPR1 antag, Luciferase inh)
O=C(C1CCCC1)N1CCc2nc(-c3ccccc3)nc(-c3ccc(Cl)cc3)c2C1	3T3 cytotox inconclusive, HEK cytotox 35.5µM
